Source: PubChem BioAssay (EPA / NIEHS)
Calls of active or inactive are those of the source. How the source made its calls: active means hit-call score of the fitted dose curve at least 0.9, where 1 is the maximum; inactive means score below 0.9.

How the values were obtained:
[1] = APR_HepG2_CellCycleArrest_24hr: Apredica 24-hour HepG2 Assay for Cell Cycle Arrest (AID 2282905); conditions: imaging, actives raise or lower the signal;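 further: cell cycle arrest scored as ratio of 2N to 4N nuclear DNA content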
Summary of the method: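 Cell cycle arrest is scored from nuclear DNA content measured by high-content imaging of Hoechst 33342-stained HepG2 cells following 24-hour treatment at ten concentrations up to 200 uM, with DMSO as baseline.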

[2] = APR_HepG2_StressKinase_1hr: Apredica 1-hour HepG2 Assay for Stress Kinase (AID 2282906); conditions: HepG2 stress kinase (phospho-c-Jun) imaging, actives raise or lower the signal
Summary of the method: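 HepG2 cells dosed 0.39-200 uM (0.5% DMSO) for 1 h, then formaldehyde-fixed. Stress kinase read by phospho-c-Jun immunofluorescence using high-content imaging; bidirectional fit vs DMSO.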

[3] = APR_HepG2_NuclearSize_24hr: Apredica 24-hour HepG2 Assay for Nuclear Size (AID 2282907); conditions: high-content imaging, actives raise or lower the signal
Summary of the method: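 Compounds in DMSO (final 0.5%) were added to human HepG2 hepatoma cells at ten concentrations up to 200 uM for 24 hr. Fixed nuclei were stained with Hoechst 33342, and nuclear diameter was quantified from automated images.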

[4] = APR_HepG2_CellLoss_24hr: Apredica 24-hour HepG2 Assay for Cell Loss (AID 2282908); conditions: high-content imaging;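 on AC50: fit in both directions so a hit may be cell loss or gain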
Summary of the method: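 Cell number is quantified by fluorescence imaging of Hoechst 33342-stained nuclei following dosing at 0.39–200 uM in 0.5% DMSO. Curves are fitted in both directions from the DMSO baseline.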

[5] = APR_HepG2_MitoticArrest_24hr: Apredica 24-hour HepG2 Assay for Mitotic Arrest (AID 2282910); conditions: high-content imaging, actives raise or lower the signal
Summary of the method: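 Compounds are dosed onto HepG2 cells across ten concentrations up to 200 uM for 24 hr. Cells are then fixed in 3.7% formaldehyde, permeabilised, and labelled for phospho-histone H3 and nuclei; images are scored by cell cycle analysis and fitted bidirectionally relative to DMSO.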

[6] = APR_HepG2_MitoMembPot_24hr: Apredica 24-hour HepG2 Assay for Mitochondrial Membrane Potential (AID 2282911); conditions: imaging, actives raise or lower the signal
Summary of the method: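 Mitochondrial dye uptake (MitoTracker Red CMXRos, 250 nM, 30 min pre-fixation) in HepG2 after 24 hr compound exposure, 0.39–200 uM; ArrayScan images at 20x, activity fitted in both directions relative to DMSO.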

[7] = APR_HepG2_MitoMass_24hr: Apredica 24-hour HepG2 Assay for Mitochondrial Mass (AID 2282912); conditions: high-content imaging, actives raise or lower the signal
Summary of the method: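 The liver line HepG2 was dosed in duplicate across a 0.39–200 uM series, with final DMSO held at 0.5% v/v, and harvested at 24 hr. High-content imaging measured mitochondrial dye staining.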

[8] = APR_HepG2_p53Act_24hr: Apredica 24-hour HepG2 Assay for p53 Activation (AID 2282913); conditions: high-content imaging, actives raise or lower the signal;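 further: p53 protein immunofluorescence averaged per cell in HepG2 with Hoechst nuclei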
Summary of the method: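 Following 24 hr dosing of HepG2 at 0.39–200 uM, the cells undergo formaldehyde fixation, Triton permeabilization and multiplexed antibody labeling that includes p53 (Cy5). Signal from the imaging is referenced to DMSO solvent controls.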

[9] = APR_HepG2_CellCycleArrest_72hr: Apredica 72-hour HepG2 Assay for Cell Cycle Arrest (AID 2282914); conditions: high-content imaging, actives raise or lower the signal
Summary of the method: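 Using multiplexed high-content imaging, HepG2 nuclei stained with Hoechst 33342 (2 ug/mL) were analysed for DNA content after fixation and permeabilization. Treatment lasted 72 hr across 0.39–200 uM in duplicate with final DMSO 0.5% v/v; DMSO served as negative control.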

[10] = APR_HepG2_CellLoss_72hr: Apredica 72-hour HepG2 Assay for Cell Loss (AID 2282915); conditions: high-content imaging
Summary of the method: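 Cell number comes from Hoechst 33342-labelled nuclei, imaged at 20x after 3.7% formaldehyde fixation. Dosing was 0.39–200 uM, ten concentrations in duplicate, 0.5% DMSO final, for 72 h. Bidirectional fit relative to DMSO baseline.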

[11] = APR_HepG2_P-H2AX_72hr: Apredica 72-hour HepG2 Assay for H2AX Phosphorylation (AID 2282916); conditions: imaging, actives raise or lower the signal;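 further: phospho-histone H2A.x immunostain intensity per cell marking DNA damage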
Summary of the method: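 Following 72 hr treatment with 0.39–200 uM compound, HepG2 cells were formaldehyde-fixed, permeabilized and stained for phospho-H2A.x; signal was measured by high-content imaging and fitted bidirectionally against DMSO controls.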

[12] = APR_HepG2_MitoMembPot_72hr: Apredica 72-hour HepG2 Assay for Mitochondrial Membrane Potential (AID 2282917); conditions: imaging, actives raise or lower the signal
Summary of the method: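 Membrane potential read by MitoTracker Red CMXRos (250 nM, 30 min, pre-fixation) fluorescence imaging of HepG2 after 72 hr exposure. Ten concentrations, 0.39–200 uM, duplicate wells, 0.5% DMSO; fitted in both directions against DMSO baseline.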

[13] = APR_HepG2_MitoticArrest_72hr: Apredica 72-hour HepG2 Assay for Mitotic Arrest (AID 2282918); conditions: high-content imaging, actives raise or lower the signal
Summary of the method: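 Using high-content imaging of fixed HepG2 cells, phospho-histone H3 signal was measured following a 72 hr incubation with ten-point compound dilutions up to 200 uM. DMSO served as the negative control and baseline for bidirectional curve fitting.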

[14] = APR_HepG2_P-H2AX_24hr: Apredica 24-hour HepG2 Assay for H2AX Phosphorylation (AID 2282920); conditions: high-content imaging, actives raise or lower the signal
Summary of the method: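 Human HepG2 liver cells, treated 24 hr with test chemicals (0.39–200 uM, final DMSO 0.5% v/v), are fixed and co-stained for phospho-H2A.x and c-Jun with Hoechst. Imaged intensity is fitted in both directions against DMSO controls.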

[15] = APR_HepG2_StressKinase_72hr: Apredica 72-hour HepG2 Assay for Stress Kinase (AID 2282921); conditions: HepG2 stress kinase (phospho-c-Jun) imaging, actives raise or lower the signal
Summary of the method: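 Fluorescence intensity of Cy3-tagged anti-phospho-c-Jun antibody, quantified per cell from Hoechst-defined nuclei across six images per well, served as the read-out following 72 h exposure (0.39–200 uM, 0.5% v/v DMSO).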

[16] = APR_HepG2_StressKinase_24hr: Apredica 24-hour HepG2 Assay for Stress Kinase (AID 2282922); conditions: HepG2 stress kinase (phospho-c-Jun) imaging, actives raise or lower the signal
Summary of the method: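 HepG2, 24 hr dosing, 0.39–200 uM in duplicate, 0.5% DMSO; formaldehyde fix (3.7%), 0.5% Triton X-100; anti-phospho-c-Jun + Cy3 secondary, Hoechst counterstain; ArrayScan imaging; bidirectional curve fit vs DMSO baseline.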

[17] = APR_HepG2_p53Act_72hr: Apredica 72-hour HepG2 Assay for p53 Activation (AID 2282923); conditions: high-content imaging, actives raise or lower the signal;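 further: average cellular p53 protein immunofluorescence intensity in HepG2 cells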
Summary of the method: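 HepG2 monolayers receive test compounds in duplicate at ten concentrations (0.39 through 200 uM) for 72 hr. They are then formaldehyde-fixed, antibody-labelled for p53, Hoechst-stained and imaged, with activity fitted bidirectionally versus DMSO.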

[18] = APR_HepG2_MitoMass_72hr: Apredica 72-hour HepG2 Assay for Mitochondrial Mass (AID 2282924); conditions: high-content imaging, actives raise or lower the signal;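 further: MitoTracker Red CMXRos stain intensity per cell imaged as mitochondrial mass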
Summary of the method: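 HepG2, 72 hr cmpd, 10 conc 0.39–200 uM in dup, DMSO 0.5% v/v. MitoTracker Red CMXRos 250 nM 30 min pre-fix; formaldehyde 3.7% fix 30 min RT. HCS imaging, gain/loss fit vs DMSO.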

Measured: AC50

CC(C)(C)c1ccc(CSc2cnn(C(C)(C)C)c(=O)c2Cl)cc1
active: [1] 16.1 µM | [4] 2.58 µM | [9] 16.1 µM | [10] 8.33 µM
inactive: all other assays above

O=C(Nc1ccccc1)Nc1ccnc(Cl)c1
active: [1] 69.9 µM | [4] 84.3 µM | [7] 108 µM | [9] 37.2 µM | [10] 53.8 µM | [12] 3.46 µM
inactive: all other assays above

O=C(O)COc1nc(Cl)c(Cl)cc1Cl
inactive: all assays above

CCc1nn(C)c(C(=O)NCc2ccc(C(C)(C)C)cc2)c1Cl
active: [2] 9.39 µM | [4] 86.9 µM | [10] 20.7 µM | [14] 100 µM
inactive: all other assays above
